Measurements: PubChem BioAssay AID504885 (Johns Hopkins Ion Channel Center, 2011)
Active and inactive are the calls of the source.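 Rule for the calls: active = TRPC6 cation channel blocked by over 30% at any dose tested, plus a fitted dose response curve; inactive = the rest.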

These molecules were tested against Short transient receptor potential channel 6 (Mus musculus) (UniProt Q61143) (assay: mouse TRPC6 channel inhibitors, SAR follow-up, HEK293 cells, membrane potential dye, set 2 (AID 504885)). Details: acetylcholine-stimulated; series mostly up to 20 µM; fluorescence ratio, lower = inhibition: at the top concentration.
Chain of Short transient receptor potential channel 6 (Mus musculus) (Q61143 whole entry, looked up): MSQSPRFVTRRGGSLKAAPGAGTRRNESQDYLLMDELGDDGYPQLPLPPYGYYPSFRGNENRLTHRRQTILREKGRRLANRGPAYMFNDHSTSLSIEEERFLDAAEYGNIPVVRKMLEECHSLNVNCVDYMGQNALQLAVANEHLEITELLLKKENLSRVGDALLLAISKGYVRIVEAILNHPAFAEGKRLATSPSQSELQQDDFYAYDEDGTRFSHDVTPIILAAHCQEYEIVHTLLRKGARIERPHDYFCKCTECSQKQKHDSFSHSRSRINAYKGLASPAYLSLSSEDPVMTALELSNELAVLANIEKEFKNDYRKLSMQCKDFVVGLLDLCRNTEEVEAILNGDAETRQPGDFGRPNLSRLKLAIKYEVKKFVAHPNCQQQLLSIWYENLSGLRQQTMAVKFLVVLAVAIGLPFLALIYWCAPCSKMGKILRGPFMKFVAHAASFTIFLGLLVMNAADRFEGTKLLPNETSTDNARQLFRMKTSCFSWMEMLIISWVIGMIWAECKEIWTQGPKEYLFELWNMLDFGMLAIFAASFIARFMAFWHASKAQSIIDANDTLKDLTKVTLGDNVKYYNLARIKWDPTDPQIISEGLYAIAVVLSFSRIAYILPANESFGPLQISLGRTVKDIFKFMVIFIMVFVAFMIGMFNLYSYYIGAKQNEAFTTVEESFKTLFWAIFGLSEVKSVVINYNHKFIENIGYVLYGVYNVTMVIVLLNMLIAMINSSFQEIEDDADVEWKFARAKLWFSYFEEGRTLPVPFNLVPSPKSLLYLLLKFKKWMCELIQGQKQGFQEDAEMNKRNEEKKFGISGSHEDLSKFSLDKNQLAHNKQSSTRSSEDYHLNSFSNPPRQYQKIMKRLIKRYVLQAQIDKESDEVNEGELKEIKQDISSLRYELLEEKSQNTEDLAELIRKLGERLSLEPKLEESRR

Fluorescence ratio, lower = inhibition, inactive:
CC(C)N1CCC(N2CCN(Cc3ccc4nsnc4c3)CC2CCO)CC1 (stereo not given) 22, CN1CCC(N2CCN(Cc3ccc4nsnc4c3)CC2CCO)CC1 (stereo not given) 24.3, CSCc1cc(N(C)c2ccccc2)nc(-c2ccccn2)n1 17.8, Cc1cccc(CN2CCN(Cc3ccc4nsnc4c3)CC2CCO)n1 (stereo not given) 20.3, Cc1ccc(C)c(N2CCN(C(=O)c3ccc4nsnc4c3)CC2)c1 18.7, CC(C)N1CCN(Cc2ccc3nsnc3c2)CC1CCO (stereo not given) 20.9, O=S(=O)(Cc1cc(N2CCN(c3ccccc3)CC2)nc(-c2ccccn2)n1)c1ccccc1 24, OCCC1CN(Cc2ccc3nsnc3c2)CCN1CCCc1ccccc1 (stereo not given) 12.4, Clc1ccc(SCc2cc(N3CCCCC3)nc(-c3ccccn3)n2)cc1 19.2, CSCc1cc(N2CCOCC2)nc(-c2ccccn2)n1 22, CN1CCN(Cc2ccc3nsnc3c2)CC1CCO (stereo not given) 23.7, Cc1ccccc1CN1CCN(Cc2ccc3nsnc3c2)CC1CCO (stereo not given) 17.6, O=S(=O)(Cc1cc(N2CCOCC2)nc(-c2ccccn2)n1)c1ccccc1 21.7, CC(C)CCN1CCN(Cc2ccc3nsnc3c2)CC1CCO (stereo not given) 16.6, CC(C)CN1CCN(Cc2ccc3nsnc3c2)CC1CCO (stereo not given) 17.5
